Results from patent publication US20180258417, “RAPID CHARACTERIZATION OF CAS ENDONUCLEASE SYSTEMS, PAM SEQUENCES AND GUIDE RNA ELEMENTS” (PIONEER HI-BRED INTERNATIONAL, INC., published 2018).

Assays:
Blat Cas9 [1] = molecular target: T1, Blat Cas9 (Brevibacillus laterosporus SSP360D4); assay: cleavage_in_vitro; PAM position 7 A to C; 10 mM MgCl2, 15 C; settings: tags: C-terminal His (pBAD24-CHis)
T1 chain: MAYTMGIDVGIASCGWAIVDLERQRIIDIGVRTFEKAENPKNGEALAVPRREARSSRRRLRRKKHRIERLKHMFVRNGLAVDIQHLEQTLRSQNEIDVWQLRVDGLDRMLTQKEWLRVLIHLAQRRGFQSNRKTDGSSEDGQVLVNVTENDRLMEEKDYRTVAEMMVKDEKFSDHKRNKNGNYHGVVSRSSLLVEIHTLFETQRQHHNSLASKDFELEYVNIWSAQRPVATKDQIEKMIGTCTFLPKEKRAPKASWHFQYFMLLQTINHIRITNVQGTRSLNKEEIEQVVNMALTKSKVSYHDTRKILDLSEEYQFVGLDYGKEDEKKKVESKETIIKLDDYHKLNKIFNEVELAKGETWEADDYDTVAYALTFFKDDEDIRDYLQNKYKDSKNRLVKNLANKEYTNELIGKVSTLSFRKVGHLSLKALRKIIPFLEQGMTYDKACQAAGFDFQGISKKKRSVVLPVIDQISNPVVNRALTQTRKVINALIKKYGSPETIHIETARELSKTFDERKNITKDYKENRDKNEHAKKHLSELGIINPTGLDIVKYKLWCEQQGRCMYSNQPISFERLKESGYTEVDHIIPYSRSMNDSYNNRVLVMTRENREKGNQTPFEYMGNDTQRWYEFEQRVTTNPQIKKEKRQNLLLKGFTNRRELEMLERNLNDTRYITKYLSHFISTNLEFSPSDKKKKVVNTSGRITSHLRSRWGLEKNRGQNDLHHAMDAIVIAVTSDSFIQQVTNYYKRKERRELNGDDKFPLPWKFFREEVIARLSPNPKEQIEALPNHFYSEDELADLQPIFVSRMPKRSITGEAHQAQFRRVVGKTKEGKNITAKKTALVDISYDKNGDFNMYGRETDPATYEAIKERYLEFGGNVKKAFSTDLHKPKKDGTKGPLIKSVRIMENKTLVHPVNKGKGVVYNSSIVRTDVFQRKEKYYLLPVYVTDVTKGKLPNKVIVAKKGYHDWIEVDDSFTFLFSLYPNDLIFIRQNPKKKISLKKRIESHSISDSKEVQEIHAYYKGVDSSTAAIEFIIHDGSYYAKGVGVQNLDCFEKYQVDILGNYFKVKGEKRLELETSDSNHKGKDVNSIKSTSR
Text: (§1) To validate the PAM specificity for Blat Cas9, plasmids were engineered to contain mutations ([…] (reference), […], […], […], […], […] with mutations shown in bold and underlined, FIG. 39) in the most conserved residues of the PAM immediately downstream of a 20 base pair region matching the variable targeting domain T1 (SEQ ID NO: 141). In vitro cleavage reactions with the various PAM sequences were initiated by mixing supercoiled plasmid DNA with pre-assembled Blat Cas9-sgRNA complex (1:1 v/v ratio) at 15° C. The final reaction mixture contained 3 nM plasmid, 50 nM Cas9, 10 mMTris-HCl (pH 7.5 at 37° C.), 100 mM NaCl, 1 mM DTT and 10 mM MgCl2 in a 100 μI reaction volume. Aliquots were removed at timed intervals and quenched with phenol/chloroform. The aqueous phase was mixed with 3× loading dye solution (0.01% (w/v) bromophenol blue and 75 mM EDTA in 50% (v/v) glycerol) and reaction products analyzed by agarose gel electrophoresis. The amount of supercoiled (SC) form was evaluated by densitometric analysis of ethidium bromide stained gels using the software ImageJ. Values of reaction rate constants were obtained as described by Szczelkun, et al., (2014) Proc. Natl. Acad. Sci. USA 111:9798-9803). Replacement of the C nucleotide at the 5th position abolished plasmid DNA cleavage confirming its key role in Blat Cas9 PAM recognition (FIG. 39).

Blat Cas9 [2] = molecular target: T1, Blat Cas9; assay: cleavage_in_vitro; PAM position 8 A to C; 10 mM MgCl2, 15 C; settings: tags: C-terminal His (pBAD24-CHis)
Text: as §1

B1: Blat sgRNA direct ; T1 + GTCCCGCA PAM (ssRNA ; dsDNA)
RNA: GGGCGCUAAAGAGGAAGAGGACAGCUAUAGUUCCUUACUGAAAGGUAAGUUGCUAUAGUAAGGGCAACAGACCCGAGGCGUUGGGGAUCGCCUAGCCCGUUUUUACGGGCUCUCCCCAUAUUCAAAAUAAUGACAGACGAGCACCUUGGAGCAUUUAUUUCCGAGGUGCUUUUUUUU
DNA 1: CGCTAAAGAGGAAGAGGACAGTCCCGCA
DNA 2: TGCGGGACTGTCCTCTTCCTCTTTAGCG
modifications: [NONE]
**Q.** For B1, which “cleavage rate decrease vs reference PAM” value (Blat Cas9 [1]) is on record?
**A.** 43 fold decrease in rate

B2: Blat sgRNA direct ; T1 + GTCCCGAC PAM (ssRNA ; dsDNA)
RNA: GGGCGCUAAAGAGGAAGAGGACAGCUAUAGUUCCUUACUGAAAGGUAAGUUGCUAUAGUAAGGGCAACAGACCCGAGGCGUUGGGGAUCGCCUAGCCCGUUUUUACGGGCUCUCCCCAUAUUCAAAAUAAUGACAGACGAGCACCUUGGAGCAUUUAUUUCCGAGGUGCUUUUUUUU
DNA 1: CGCTAAAGAGGAAGAGGACAGTCCCGAC
DNA 2: GTCGGGACTGTCCTCTTCCTCTTTAGCG
**Q.** With B2 as the binder, how does the binding signal (Blat Cas9 [2]) read?
**A.** 12 fold decrease in rate
